Measurements reported in PubChem BioAssay (NCI).
The panel holds about 79,000 compounds, 15% with a hit somewhere; the sample as a whole holds those more often. Values without a mark were called inactive. Active and inactive are the calls of the source. Cut-off read from the data, not from the text of the source: active = growth inhibition above about 70%; inactive = the rest.

Columns and labels:
[1] = NCI Yeast Anticancer Drug Screen. Data for the rad50 strain (AID 155);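 note: 0% = growth of vehicle-only cultures of the same strain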; conditions: S. cerevisiae rad50 strain growth inhibition; at 50.0 µM; active compounds read high
Method in brief: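 Vehicle-treated cultures provide the reference for the growth inhibition reported for compound-exposed, repair-deficient yeast.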

[2] = NCI Yeast Anticancer Drug Screen. Data for the mec2-1 strain (AID 157); conditions: S. cerevisiae mec2-1 strain, at 50.0 µM, active compounds read high
Method in brief: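 mec2-1 yeast strain, carrying an alteration in DNA damage repair or cell cycle control, was exposed to compounds; growth inhibition was measured relative to vehicle-treated controls.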

[3] = NCI Yeast Anticancer Drug Screen. Data for the sgs1 mgt1 strain (AID 161);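 note: 0% = growth of cultures given vehicle only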; conditions: S. cerevisiae sgs1 mgt1 strain, at 50.0 µM, active compounds read high
Method in brief: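 Yeast cells carrying a defined DNA-repair defect were exposed to test compounds. Growth inhibition was measured relative to vehicle-treated controls.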

[4] = NCI Yeast Anticancer Drug Screen. Data for the cln2 rad14 strain (AID 165);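 note: 0% = growth equal to vehicle treated cultures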; conditions: S. cerevisiae cln2 rad14 strain, at 50.0 µM, active compounds read high
Method in brief: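 Yeast carrying cln2 and rad14 alterations (cell cycle control and DNA damage repair) were exposed to compounds. Growth inhibition was measured against vehicle-treated controls.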

[5] = NCI Yeast Anticancer Drug Screen. Data for the bub3 strain (AID 167); conditions: S. cerevisiae bub3 mutant strain, at 50.0 µM, active compounds read high
Method in brief: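 Mutant yeast screening strain plus compound; vehicle-treated cultures serve as the 0% inhibition reference.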

[6] = NCI Yeast Anticancer Drug Screen. Data for the mlh1 rad18 strain (AID 175); conditions: S. cerevisiae mlh1 rad18 strain growth inhibition; at 50.0 µM; active compounds read high
Method in brief: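 Growth inhibition of the yeast strain was measured after compound exposure and expressed relative to vehicle-treated controls. The strain carries defined defects in DNA damage repair.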

SMILES	growth inhibition [1]	growth inhibition [2] [%]	growth inhibition [3]	growth inhibition [4] [%]	growth inhibition [5] [%]	growth inhibition [6] [%]
CCCCCCCCSc1nc(Nc2cc(C(C)(C)C)c(O)c(C(C)(C)C)c2)nc(SCCCCCCCC)n1	41.6%	1.95	13.1%	34.1	-0.9	28.4
Oc1cc2c(cc1O)C1c3ccc(O)c(O)c3OCC1(O)C2 (centres undefined)	21.9%	13	22.7%	-1	9.4	22.4
Cc1ccc2c(c1)C1(c3ccccc3)Oc3ccc(C)cc3C(c3ccccc3)(O2)O1	12.2%	5.75	10.7%	25.3	-4.9	-7.2
CCNc1ccc(Cl)cc1[N+](=O)[O-]	-28.8%	-66.2	11.9%	-6.95	-33.4	-26.6
CCOc1c(OC)cc(C2c3cc4c(c(OCC)c3CC3COC(=O)C32)OCO4)cc1OC (centres undefined)	36.8%	16.1	48.6%	28.1	19.8	0.25
CNC(=O)O[C@H]1C(=O)O[C@@H]2C[C@H]3C(C)=C(O)C(=O)C[C@]3(C)[C@H]3[C@@H](O)[C@H](O)[C@@]4(C(=O)OC)OC[C@]32[C@@H]14	24.9%	16.4	1.95%	7.3	14.9	16.9
COC1CCC(/C(C#N)=C/C2CCC(OC)C(OC)C2)CC1 (centres undefined)	77.1% (active)	66.8	77.7% (active)	-8.7	68.8	63
COC(C)CCOC(=O)COc1ccccc1 (centres undefined)	17.8%	-10	8.35%	-11.3	13.8	8.3
C[N+](C)(C)CC(=O)N/N=C(\C(=O)Nc1ccc(Cl)cc1)C1C(=O)N(c2ccccc2)N=C1N (centres undefined)	-15.4%	1.25	-14.8%	-13.8	-6.95	17.6
CCOc1ccccc1NC(=O)Nc1ccccc1Cl	-0.1%	-2.15	23.1%	-18.3	7.5	21.3
O=[N+]([O-])c1cc(Br)ccc1N1CCCC1	-8.7%	4.2	4.05%	-11.7	-2.3	-6.85
O=c1[nH]c(=S)c2ncn(C3OC(CO)C(O)C3O)c2[nH]1 (centres undefined)	-0.5%	-13.7	-11.1%	4.4	-1.1	11.8
N#CS[C@@H]1CCC[C@H]1O	-0.85%	-6.25	-18.5%	-18	1.65	-20.1
O=C1c2ccccc2C2(O)NC(=S)N(c3ccccc3)C12O (centres undefined)	-14.2%	-20.8	4.95%	15.4	6.2	-2.1
Cc1nc(C(N)=O)c(=O)[nH]c1C	2.25%	2.3	8%	-22.9	2.65	13.7
COc1ccc(N2C(=O)CSC2=S)cc1	58.6%	0	24.1%	-9.15	-4.85	33.1
CSc1c2c(c(C)c3c1[nH]c1ccccc13)C=NCC2	10.8%	13.8	8.6%	-83.2	14	17.7
CCCCNC(=O)C(CCCC)C(CCC)(CCC)CCCC (centres undefined)	-21.4%	-13	-16.5%	-35.8	55.3	3.55
C=C1C(O)CC2C(O)C3(C)CCC(C)(C)C3C12O (centres undefined)	3.55%	1.2	12.2%	15.3	-0.25	11.7
Brc1ncccn1	23.8%	-16.9	0.65%	17.9	7.75	14.8

SMILES	growth inhibition [1]	growth inhibition [2] [%]	growth inhibition [3]	growth inhibition [4] [%]	growth inhibition [5] [%]	growth inhibition [6] [%]
CC(=O)NC1C(OC(C)C(=O)NC(C)C(=O)NC(CCC(=O)NCCCCCNc2ccc([N+](=O)[O-])c3[nH]c4ccccc4c(=O)c23)C(N)=O)C(O)C(CO)OC1(C)OCc1ccccc1 (centres undefined)	13%	13.1	27.2%	23.9	19.9	32.9
C=CC(C)(C)NC(C(=O)N1CCC[C@H]1c1nc(-c2nc(C(=O)OCC=C(C)C)c(C)o2)c(C)o1)C(C)C (some centres undefined)	-4.25%	-10.7	15.6%	-11.3	3.05	-2.85
Cc1cc(C)c2nc3c(c(C(O)C4CCCCN4)c2c1)CC/C3=C\c1ccc(Cl)cc1 (centres undefined)	-28.8%	-22.4	16.9%	-7.75	-23.9	-4.75
C=CCS(=O)(=O)c1ccc(Cl)cc1	1.95%	2.25	-20.5%	-24.6	0.95	-22.2
CCC(=O)c1ccc(OC(=O)Nc2ccc(Cl)cc2[N+](=O)[O-])cc1	2.25%	42.8	38.5%	-0.75	26.2	-124
Cc1cc2c(=O)c3ccccc3[nH]c2c(C(N)=O)c1C	39.5%	7.8	1.75%	-6.9	-10.5	15.3
c1cn2cnnc2n2cnnc12	-2.7%	-13	-15.6%	-32	-0.8	-9.8
O=C(c1ccccc1)c1cc[n+]([O-])cc1	-5.6%	-11.8	-18%	-16.9	-8.7	12.7
Cc1cc(Cc2cc(C)c(NC(=O)C(=O)C3CCC4=C(SC5C=CC=CC5N4)C3=O)c(C(C)C)c2)cc(C(C)C)c1NC(=O)C(=O)C1CCC2=C(SC3C=CC=CC3N2)C1=O (centres undefined)	-15.8%	-13.6	-8.1%	15.2	15.3	-28.1
CCC1=C(O)C(=O)C(C)(C)C1=O	-5.85%	-5.2	-3.15%	-2.7	15.9	9.45
CCON=C1C(C)(C)C(C)(C)C(C)(C)C1(C)C	-13.4%	0.2	-24.6%	37.4	-16.1	-2.05
CC(C)(c1cn(Cc2ccccc2)c2ccccc12)c1cn(Cc2ccccc2)c2ccccc12	39%	4.2	17.9%	21.1	-4.05	10.8
NC(Cc1ccc(OC(c2ccccc2)(c2ccccc2)c2ccccc2)cc1)C(=O)O (centres undefined)	-23.6%	-9.5	0.75%	-18.4	-6.1	-12.2
CC(=O)N(C)c1ccc(N=CN(C)C)cc1	-80.3%	-27.5	-34.3%	-11.8	2.9	-27.9
N#CCCOCCNCCSC(=O)c1ccccc1	36.8%	4.05	12.4%	6.65	8.45	4.25
COC1C(O)=C2C(=O)OC(C)(O)/C=C/C=C\C=C/C=C/C(c3ccccc3)NC(=O)/C=C/C=C/C=C/C=C/C2(C)C1O (centres undefined)	-1.7%	-14.1	3.3%	3.55	-9.3	4.5
CC(C)c1ccc(N=Nc2ccc(N(C)C)cc2)cc1	4.2%	1.85	-4.55%	-17.9	-4.7	-5.65
N#Cc1cccc(N(C(=O)c2ccccc2)c2ccccc2)n1	4.35%	7.9	-4.5%	0.1	41	24.9
NN1CCCC(O)C1 (centres undefined)	-0.15%	-18.4	4.75%	4.5	5.1	5.4
